Laboratory results published in the supplement of paper PMC6555819.

System: PPARg DBDmut IVT, anti-PPARg (DBD mutation: PPARg1 K132A/R137A, NR concentration 270 nM)
Experiment: PBM binding z-score (relative to random genomic background probes); higher = stronger binding; sequences stand for … in GC…GCGATTGACAGCGTAGAATGAAGG
How it was run: (§1)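 Antibodies against each partner of ligand-free nuclear receptor dimers (one per run) detected binding on custom Agilent 4×180K protein-binding microarrays after 1 h incubation. The double-stranded probes had 34-nt variable regions carrying direct-repeat seeds, single-nucleotide variants, half-site ablations and random human genomic background sequences. Binding z-scores, from regression-normalized fluorescence, use the random background probes as reference.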

Sequence | PBM binding z-score
TCTTGTAGGTCAGCAGGTTAAGAAAGCTGGCCAA | 2.48
TAGCCTAGGTCATTCAGGGCCCAGTATAGAAAGC | -0.28
AATATAGGGTCACTAGGCCAGAGTAGGTACGAAT | 1.64
CCTCCGAGGACAACAGGAGGTCAGAGCTGCCAGA | -1.76
CCTAGCTGGTCAAGGTCACACACGCTATAGGTAC | 0.076
ATCGAAAGGTCGTCAGGTGAGTATACAGAAAGGC | 1.05
ATCGAAAGGTCGTGAGGTGAATATACAGAAAGGC | 0.704
TGAATGAGGTTATAAGAGCAGGGAACGTTGCAAA | 0.627
CCTAGTTGGCCAGGAGGTCACACACCGGATATGA | -0.0399
AGTCAAAGTTCACTAGGTAACGTCAGATTCAGCT | 0.959
AGAACGAGGGCACGCTGAGTAGATAGCAGAGTAG | 0.195
TCAGACAGGTGATGGTAACTCAGGTACGCAGTCG | -0.349
CCTCGGAGGACAAGAGGAGGTCAGAGCTGCCAGA | -1.36
ATATGTAGGTTATCGGGTAATTCAGTTTGCGCAT | 2.29
GCTATTAGTTGAAAGCGCAACCGAATGATTCTCG | -0.6
CGGCAAAGTTCAAGGTAACGTAACAGAAAGCAGC | -0.284
ATACCAAGGTGATCGTGAGGTTGTTGATACTAAC | 0.892
ACAGACAGGTGAGTGAAGGTACCTCAGCTGGACG | -0.459
GGAACGACGGCATTCGAGTTGATAGCATGGCGAT | -0.489
TCGCGTAGGTTACCAATGGGGCATTCAGCTTTCT | -0.793

Sequence | PBM binding z-score
TTACCAAGGTAAGCTGAGGTCGTTGATCCAACTC | -0.159
CCTACTGGGCCACGAAAGGTCAGTGATTCAGTGA | 0.78
GCTTCTAGATCAAGGTTAAGAAAGACTAAGCTAA | 0.106
ACGATTAGTTGAGACGAGGGCAACCGATAGGTTG | -0.573
ATATGTAGGTGAGCTGGGGTCATTCAGACTAGGC | 2.99
CCTAGTTGGTCAGGAGGTCTCACACCGGATATGA | 0.59
CTCGAAAGGTCGTGCTCAGGTGAGGATACCAAAC | 0.176
CCGGCTGGGGCAAGGTTACCATAACGCACAGCCA | -1.85
CCGACTGGGGCATAAGGTTACCATAAGCCAGCCC | -1.34
GCGACTGGGGCACAGCAGGTTACCATAAGGTTGG | -0.666
AGTCAAAGTTAAGGACGAGGTAACGTAAAGCACG | 0.362
CGTCCAAGGTCAACGTCAGTGAAAGAGACTCGAA | -0.9
ACAGACAGGTGAGTGAATGTAACTCAGCTGGACG | -0.309
GCTGCTAGGTCAACTGATGGTCAGATAAAGCTCG | 0.186
TGAATGAGGTTATAGGATCAGGGAACGTTGCAAA | -0.0124
TAGTCTAGGTCATTGGGCCAGTATAGTACGCATC | 2.94
CCAACTGGGCCAAAGGTCATTGATTCCAATGCTC | 1.89
AGCCAAAGTTCATCTAGGTAACGTAAGATATGCT | 0.579
TCATATAGGTCATACAGGTGAAAGTCGGCATCTA | 2.34

System: PPARg homodimer (NR concentration 180 nM)
Experiment: as above
How it was run: as §1

Sequence | PBM binding z-score
TCTTGTAGGTCAGCAGGTTAAGAAAGCTGGCCAA | 2.31
TAGCCTAGGTCATTCAGGGCCCAGTATAGAAAGC | 1.19
AATATAGGGTCACTAGGCCAGAGTAGGTACGAAT | 2.41
CCTCCGAGGACAACAGGAGGTCAGAGCTGCCAGA | 1.29
CCTAGCTGGTCAAGGTCACACACGCTATAGGTAC | 3.15
ATCGAAAGGTCGTCAGGTGAGTATACAGAAAGGC | 2.13
ATCGAAAGGTCGTGAGGTGAATATACAGAAAGGC | 2.17
TGAATGAGGTTATAAGAGCAGGGAACGTTGCAAA | 0.672
CCTAGTTGGCCAGGAGGTCACACACCGGATATGA | 2.61
AGTCAAAGTTCACTAGGTAACGTCAGATTCAGCT | 2.35
AGAACGAGGGCACGCTGAGTAGATAGCAGAGTAG | 0.114
TCAGACAGGTGATGGTAACTCAGGTACGCAGTCG | 0.0712
CCTCGGAGGACAAGAGGAGGTCAGAGCTGCCAGA | 0.986
ATATGTAGGTTATCGGGTAATTCAGTTTGCGCAT | 2.19
GCTATTAGTTGAAAGCGCAACCGAATGATTCTCG | 0.252
CGGCAAAGTTCAAGGTAACGTAACAGAAAGCAGC | 2.12
ATACCAAGGTGATCGTGAGGTTGTTGATACTAAC | 0.541
ACAGACAGGTGAGTGAAGGTACCTCAGCTGGACG | -0.919
GGAACGACGGCATTCGAGTTGATAGCATGGCGAT | -1.13
TCGCGTAGGTTACCAATGGGGCATTCAGCTTTCT | -0.721

Sequence | PBM binding z-score
TTACCAAGGTAAGCTGAGGTCGTTGATCCAACTC | -0.361
CCTACTGGGCCACGAAAGGTCAGTGATTCAGTGA | 3.12
GCTTCTAGATCAAGGTTAAGAAAGACTAAGCTAA | 0.0754
ACGATTAGTTGAGACGAGGGCAACCGATAGGTTG | 0.155
ATATGTAGGTGAGCTGGGGTCATTCAGACTAGGC | 1.94
CCTAGTTGGTCAGGAGGTCTCACACCGGATATGA | 1.25
CTCGAAAGGTCGTGCTCAGGTGAGGATACCAAAC | 1.74
CCGGCTGGGGCAAGGTTACCATAACGCACAGCCA | 0.0716
CCGACTGGGGCATAAGGTTACCATAAGCCAGCCC | 0.447
GCGACTGGGGCACAGCAGGTTACCATAAGGTTGG | 0.354
AGTCAAAGTTAAGGACGAGGTAACGTAAAGCACG | -0.757
CGTCCAAGGTCAACGTCAGTGAAAGAGACTCGAA | 2.39
ACAGACAGGTGAGTGAATGTAACTCAGCTGGACG | -0.0515
GCTGCTAGGTCAACTGATGGTCAGATAAAGCTCG | 2.79
TGAATGAGGTTATAGGATCAGGGAACGTTGCAAA | 0.65
TAGTCTAGGTCATTGGGCCAGTATAGTACGCATC | 3.92
CCAACTGGGCCAAAGGTCATTGATTCCAATGCTC | 3.57
AGCCAAAGTTCATCTAGGTAACGTAAGATATGCT | 3.87
TCATATAGGTCATACAGGTGAAAGTCGGCATCTA | 2.69
